Screens from PubChem.
TDP43 rescue: TDP-43 toxicity inhibition in yeast | TDP-43 expressing yeast growth rescue, BacTiter-Glo, 24 h | AID 652104 | Potency, µM (titrated, usually from 46.1 µM), for inactives: at the highest dose growth rescue (activation), usual class: activators | hit rate 1.8% among 410,000; also: % of control where 0% means no effect; nearly all actives have a fitted effect of over 50% in size
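Luminescence from BacTiter-Glo reports growth of TDP-43-expressing yeast after 24 hr at 30 deg C with compound. Cells were raffinose-pregrown to mid-log, then seeded in galactose medium at OD600=0.02.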
S-ASM inh: inhibitors of human secretory acid sphingomyelinase | placental ASM, HMU-PC fluorogenic substrate, 60 min | Potency, µM (top dose mostly 57.5 µM), for inactives: top-dose activity change, negative = inhibition, usual class: inhibitors | hit rate 0.006% among 340,000 | AID 504937
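Human placenta-derived ASM enzyme was preincubated with compound for 10 minutes at room temperature, then given fluorogenic substrate HMU-PC0 (9 uM final) for 60 minutes at 37 °C; a pH 10 stop preceded fluorescence reading at Ex 386/Em 447 nm.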
aSyn rescue: rescues yeast growth from alpha-synuclein toxicity. hit rate 0.14% among 370,000. Yeast expressing alpha-synuclein, growth rescue, BacTiter-Glo, 24 h. Potency, µM (highest dose often 46.1 µM), for the others: top-dose growth rescue (activation), most hits filed as activators; also: % of control where 0% means no effect; nearly all actives have a fitted effect of over 65% in size
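Rescue of yeast growth: cells expressing toxic alpha-synuclein, induced in galactose at OD600 0.02, incubated with compound 24 h at 30 C. ATP luminescence quantified growth; inhibitors of toxicity appear as activators.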
Rango-impB inh: Rango-importin beta binding inhibition; Rango CFP/YFP FRET sensor + importin beta, 45 min; Potency, µM (titrated, usually from 92.2 µM), for inactives: top-dose inhibition of complex formation; hit rate 0.031% among 340,000; AID 540263; calls by dose curve;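 also: 0% = DMSO wells and 100% = buffer wells lacking importin beta; nearly all actives have a fitted effect of over 15% in size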
Target sequence (Q14974 whole entry, looked up): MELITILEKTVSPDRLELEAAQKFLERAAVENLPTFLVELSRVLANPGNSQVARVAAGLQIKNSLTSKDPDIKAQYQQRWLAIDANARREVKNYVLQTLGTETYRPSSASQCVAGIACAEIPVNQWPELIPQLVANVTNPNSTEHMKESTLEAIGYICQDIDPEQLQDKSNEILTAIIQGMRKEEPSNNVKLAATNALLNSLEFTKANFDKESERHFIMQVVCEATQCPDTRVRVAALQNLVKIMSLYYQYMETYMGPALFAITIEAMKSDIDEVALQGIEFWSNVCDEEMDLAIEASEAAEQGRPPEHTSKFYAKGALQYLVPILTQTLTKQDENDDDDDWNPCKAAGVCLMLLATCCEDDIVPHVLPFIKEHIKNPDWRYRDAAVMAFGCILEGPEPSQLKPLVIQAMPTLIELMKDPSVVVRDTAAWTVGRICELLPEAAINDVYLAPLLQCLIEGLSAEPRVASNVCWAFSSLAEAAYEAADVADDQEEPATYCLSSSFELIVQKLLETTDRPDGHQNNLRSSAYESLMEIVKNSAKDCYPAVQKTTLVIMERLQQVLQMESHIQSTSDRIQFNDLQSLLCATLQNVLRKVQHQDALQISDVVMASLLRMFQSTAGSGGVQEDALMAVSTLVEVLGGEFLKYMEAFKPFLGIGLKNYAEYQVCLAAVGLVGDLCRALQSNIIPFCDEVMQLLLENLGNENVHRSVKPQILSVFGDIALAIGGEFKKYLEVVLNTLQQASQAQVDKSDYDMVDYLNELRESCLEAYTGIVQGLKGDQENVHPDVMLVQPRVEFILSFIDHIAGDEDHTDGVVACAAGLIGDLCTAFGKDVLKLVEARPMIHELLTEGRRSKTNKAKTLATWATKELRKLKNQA
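FRET biosensor Rango (snurportin 1 IBB between N-terminal EYFP and C-terminal Cerulean), 50 nM in PBS/1 mM DTT/0.02% Tween-20/0.1% BSA, preincubated 5 min RT with compound; 0.125 microM importin beta added, 45 min RT, CFP/YFP FRET ratio read.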
Rango release inh: prevents RanGTP from dissociating the Rango-importin beta complex; Biochemical FRET Rango-importin beta, RanGTP-induced dissociation; O95149+P62826; hit rate 0.071% among 340,000; Potency, µM (titrated, usually from 46.1 µM), for the others: at the top dose activity change, negative = inhibition; calls by dose curve; also: % of control where 0% means no effect; nearly all actives have a fitted effect of over 45% in size
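Recombinant Rango FRET biosensor (EYFP–snurportin 1 IBB–cerulean CFP10) at 0.1 uM premixed with 0.25 uM importin beta in PBS, 1 mM DTT, 0.02% Tween-20, 0.1% BSA. Compound added 5 min; RanGTP-RCC1 (0.6 uM Ran, 2 mM GTP, 0.2 uM RCC1) then triggers release, read at 45 min.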
Abeta yeast res: restores growth of yeast expressing A-beta42 peptide; yeast expressing A-beta42, growth rescue, OD600, 48 h; response scale: 0% DMSO, 100% iron-clioquinol control; hit rate 0.063% among 410,000; Potency, µM (series often up to 46.1 µM), usual class: activators; AID 1347071; also: nearly all actives have a fitted effect of over 55% in size
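Yeast A-beta toxicity model in growth medium with pinned compounds, 48 h at 30 C; growth read as absorbance at 600 nm. Normalized to FeCl3/clioquinol equimolar mix (positive) and DMSO (negative).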
Active calls of the source: *; i = inactive; ? = inconclusive; . = no result given; [ ] = another dose, or the depositor's remark. This is a sample that favours compounds with a hit; in the whole collection about 2% have one here. Unless noted, calls follow the shape of the dose curve; as a rule, active = well fitted curve in the direction sought with a large enough effect; inconclusive = small, poorly fitted or top-dose-only effect, or another doubt; inactive = no such curve, though single readings can be large; an effect the other way counts as inactive or inconclusive. Potency is read from the fitted curve at half-maximal effect.

SMILES	TDP43 rescue	S-ASM inh	aSyn rescue	Rango-impB inh	Rango release inh	Abeta yeast res
Cc1ccc(CNC(=O)CSCc2nc(-c3cccc(C)c3)oc2C)cc1	23%	.	.	.	.	i
CCOC(=O)c1cnc2c(ccc3ccccc32)c1Nc1cccc(C(F)(F)F)c1	18%	.	.	.	.	i
O=C(NCc1ccco1)c1ccc(Oc2ccccc2)cc1	20µM*	-3%	0%	3%	-5%	i
O=C1CC(c2ccccc2)=Nc2ccccc2N1Cc1ccccc1	13µM*	0%	10%	-1%	-4%	i
Cc1ccc2c(c1)cc(C(=O)Nc1ccc(F)cc1F)n2C	19%[9.22 µM]	.	.	.	.	i
c1ccc2c(c1)nc(N1CCOCC1)c1nncn12	0%	1%	-5%	-3%	14%	i
CCOc1ccc(-c2nnc(SCC(=O)NCc3ccccc3Cl)o2)cc1	-1%	.	.	.	.	i
COc1ccc(-c2cc(C(=O)O)sc2C)cc1	22µM*	5%	2%	3%	-2%	i
Cc1nc(-c2ccc(F)cc2)sc1CCNC(=O)c1cccs1	8.9µM*	.	.	.	.	i
C=C1C=C(C)n2ncc(C(=O)Nc3ccc(C)cn3)c2N1	.	.	-9%	.	.	.
CN(CC(=O)Nc1cccc(F)c1)C(=O)c1ccc(-c2ccc(Cl)cc2)o1	22µM*	-28%	15%	-3%	-4%	i
COc1ccccc1Cn1ccn(Cc2ccc(C)cc2)c(=O)c1=O	6%	.	.	.	.	i
Cc1nc2ccc(NC(=O)c3cccc(C(F)(F)F)c3)cc2o1	11µM*	-1%	-12%	0%	-10%	i
Oc1ccccc1C1C=C(c2ccc3c(c2)OCO3)NC(c2c(F)cccc2Cl)N1 (stereo not given)	.	.	2%	.	.	.
COc1ccc(C(O)c2nc(-c3cccc(O)c3)cs2)cc1 (stereo not given)	20µM*	.	?	.	.	?
COc1ccc(-c2nc3scc(CCNS(=O)(=O)c4c(C)cc(C)cc4C)n3n2)cc1OC	22µM*	.	.	.	.	i
Cc1ccc(NC(=O)CCC(=O)N2Cc3ccccc3Oc3ncccc32)cc1F	22%	.	.	.	.	i
COc1cc2c(NC3CCN(C)CC3)nc(N3CCCN(C)CC3)nc2cc1OCCN(C)C	.	.	-3%	.	.	.
COc1cccc(NCc2cccn2-c2nnc(N3CCC(C)CC3)s2)c1	?	.	18%	.	.	i
CC(=O)Oc1c(Cl)c(N2CCOCC2)c(OC(C)=O)c2ccccc12	10µM*	0%	-1%	1%	-6%	i
Cc1cccc(/C(N)=N/OC(=O)c2ccc(Br)o2)c1	4.5µM*	2%	-36%	-2%	17%	i
O=C(/C=C/c1cccc(Br)c1)c1ccc2c(c1)OCO2	11µM*	13%	-12%	0%	-1%	i
O=C1C=C(Nc2cccc(O)c2)CC(c2ccco2)C1 (stereo not given)	-2%	8%	3%	?	12µM*	i
CCc1ccc(C2CC(=O)Oc3c2c(=O)n(C)c2ccccc32)cc1 (stereo not given)	9%	.	.	.	.	i
O=C(COc1ccccc1)Nc1nnc(-c2ccc(Cl)cc2)o1	14µM*	-3%	14µM*	-2%	0%	?
SMILES	TDP43 rescue	S-ASM inh	aSyn rescue	Rango-impB inh	Rango release inh	Abeta yeast res
CNC(=O)COC(=O)/C=C/c1nc2ccccc2s1	16µM*	-2%	7%	-2%	-1%	i
Cc1cc(C)cc(NC(=S)NC(=O)C2CC2)c1	11µM*	1%	-1%	-3%	0%	i
COc1ccc(OC(C)C(=O)NCc2nc(-c3ccc(Cl)cc3)no2)cc1 (stereo not given)	16µM*	.	.	.	.	i
CCCCOc1ccc(C(=O)NCCc2ccccc2)cc1	15%	-3%	-1%	?	-11%	i
Cc1ccc(C2CC2c2n[nH]c(=S)n2-c2cccc(Cl)c2)cc1 (stereo not given)	35µM*	-4%	9%	0%	-2%	i
Cc1nc(-c2ccccc2)sc1C(=O)Nc1ccccc1F	13µM*	-1%	0%	0%	16%	i
CC(C)COC(=O)NCCOC(=O)Nc1cccc(Cl)c1	25µM*	-2%	4%	2%	-4%	i
COCc1c(C(=O)N2CCN(S(=O)(=O)c3ccccc3Cl)CC2)oc2ccccc12	11µM*	-3%	4%	-5%	12%	i
COc1cccc(CNC(=O)c2c(C)nn(-c3ccc(F)cc3)c2-n2cccc2)c1	?	.	1%	.	.	i
CC1(C)N=C(SCC(=O)Nc2ccc(Cl)cc2Cl)C(c2ccccc2)=N1	23%	-3%	-13%	-4%	0%	i
O=C(/C=C/c1c(Cl)cccc1Cl)N1CCN(c2ncccn2)CC1	11µM*	0%	?	2%	6%	i
Cc1ccc2c(c1)nnn2C1CCN(C(=O)C2CCCCC2)CC1	20µM*	5%	4%	4%	8%	i
NC(=O)/C(=N\OC(=O)c1ccco1)c1nc(-c2ccc(Br)cc2)cs1	16µM*	3%	-10%	2%	-10%	i
CCN(CC)S(=O)(=O)c1ccc(N2CCOCC2)c(NC(=O)c2cc3ccccc3o2)c1	35µM*	.	-6%	.	.	i
CC(=O)Nc1cccc(C(=O)OCc2ccccc2)c1	13µM*	0%	-7%	-4%	1%	i
COC(=O)CSc1cnc2ccccc2n1	0%	-2%	-10%	0%	-16%	i
Cc1cc(C)cc(OCC(=O)Nc2ccc(Cl)c(-c3nc4ncccc4o3)c2)c1	-27%	.	.	.	.	i
N#Cc1cc([N+](=O)[O-])c2sc(C(N)=O)[n+]([O-])c2c1	.	.	-1%	.	.	.
Cc1c(C=O)c2ccccn2c1C(=O)c1ccc(F)cc1	-25%	-5%	16µM*	-3%	1%	i
CC(=O)ON(C(C)=O)c1ccc(/C=C2\C=Cc3ccccc32)cc1	.	.	-16%	.	.	.
O=Cc1c(NCCc2ccc(F)cc2)c2ccccc2[nH]c1=O	?	2%	0%	1%	-12%	i
CN(Cc1ccc(Cl)cc1)C(=O)CCl	16µM*	-1%	-5%	9%	8%	i
Cc1ccccc1-n1nc(CO)c(C(=O)NCCc2ccccc2)n1	25%	.	.	.	.	i
COc1cccc(Cn2c(Cn3c(-c4cnccn4)nc4ccccc43)nc3ccccc32)c1	1%	.	2%	.	.	i
